# Compound activity as filed in PubChem.
# Compounds with a hit are over-represented: about 2.4% of the library has one in this group of screens.
# Cruzain inh noDet – cruzain (T. cruzi) inhibition without detergent; Potency, µM, without a hit: max response, negative = inhibition, actives largely listed as inhibitors; AID 1476; P25779; 200,000 tested, 2.3% active; purified cruzain, Z-FR-AMC fluorescence, no detergent;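 further: plate controls were enzyme without inhibitor for no effect and buffer without enzyme for full effect; nearly all actives have a fitted effect of over 40% in size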
# Target sequence (P25779 123-467 limits assumed): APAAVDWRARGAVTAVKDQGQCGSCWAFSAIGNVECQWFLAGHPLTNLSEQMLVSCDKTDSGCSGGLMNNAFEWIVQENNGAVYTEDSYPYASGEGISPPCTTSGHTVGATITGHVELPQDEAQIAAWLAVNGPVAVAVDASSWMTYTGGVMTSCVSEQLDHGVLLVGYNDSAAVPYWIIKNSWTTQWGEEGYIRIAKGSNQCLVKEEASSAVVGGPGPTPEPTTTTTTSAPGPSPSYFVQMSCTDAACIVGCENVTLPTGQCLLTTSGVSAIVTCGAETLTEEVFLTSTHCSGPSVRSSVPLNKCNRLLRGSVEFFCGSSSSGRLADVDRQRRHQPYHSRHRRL
#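 Purified cruzain at 1.5 nM, pre-incubated 15 min with compound at room temperature in 100 mM sodium acetate pH 5.5, 5 mM DTT, 0.00005% Triton X-100. Reaction started with 2 uM Z-FR-AMC; AMC fluorescence increase over 60 s gives rate.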
# Cruzain inh Det – cruzain (T. cruzi) inhibition with detergent; 200,000 tested, 0.43% active; purified cruzain, Z-FR-AMC fluorescence, 0.01% Triton; Potency, µM, without a hit: max response, negative = inhibition, most hits filed as inhibitors;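 further: plate controls were neutral wells for no effect and buffer without enzyme for full effect; nearly all actives have a fitted effect of over 40% in size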
#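 Cruzain (1.5 nM) preincubated 15 min at RT with compound in 100 mM sodium acetate pH 5.5, 5 mM DTT, 0.01% Triton X-100. Reaction started with 2 uM Z-FR-AMC; AMC fluorescence (ex 360/em 450 nm) change over 60 s gave rate.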
# * marks the source's active call; other numbers are inactive results; u = inconclusive. The call rests on the fitted dose curve; in most records, active means well fitted curve in the direction sought with a large enough effect; inconclusive means small, poorly fitted or top-dose-only effect, or another doubt; inactive means no such curve, though single readings can be large; an effect the other way counts as inactive or inconclusive. Potency means the concentration at half of the fitted maximal effect.
SMILES,Cruzain inh noDet,Cruzain inh Det
COc1cccc(N2CC(NC(=O)CCCc3ccccc3)CC2=O)c1 (stereo not given),7%,-2%
CCN1C(C(=O)c2ccccc2)=C(OC(=O)c2ccc(Cl)cc2)c2ccccc2S1(=O)=O,u,-5%
CCOc1ccccc1/C=N/NC(=O)Cc1csc(Nc2cccc(C(F)(F)F)c2)n1,10µM*,-2%
O=C(Cn1c(=O)sc2ccccc21)Nc1ccccc1,-12%,8%
COc1ccc2c(CNCCc3ccc(SC)cc3)c(C(=O)O)n(Cc3ccc(F)cc3)c2c1,u,-8%
c1c2c(cc3sc(N4CCOCC4)nc13)OCO2,-20%,2%
CC1=C(C(=O)Nc2ccccc2)C(c2ccccc2C)n2ncc(C(=O)Nc3ccccc3)c2N1 (stereo not given),-9%,-8%
Cc1cc(C(=O)OCC(=O)Nc2ccc(F)cc2[N+](=O)[O-])c2ccccc2n1,20µM*,-2%
O=C(NC(=S)Nn1cnc2c(cnn2-c2ccccc2)c1=O)c1ccc(Oc2ccccc2)cc1,25µM*,-2%
COc1cccc(C(c2sc3nc(-c4ccco4)nn3c2O)N2CCOCC2)c1 (stereo not given),0%,0%
COc1ccc(CNCc2c(C(=O)O)n(Cc3ccc(F)cc3)c3cc(C)ccc23)cc1OC,u,-3%
O=C(O)[C@H](Cc1cc(I)c(O)c(I)c1)C1CCCCC1,-7%,-5%
CCOC(=O)c1c(NC(=S)Nc2cc([N+](=O)[O-])ccc2OC)sc2c1CCCCC2,13µM*,-6%
Nc1cc2c(nc3c4ccccc4c(N)cc3[n+]2-c2cccc3ccccc23)c2ccccc12 (tested in a mixture with another compound),1.3µM*,0%
CN(C)c1ncc2nc(-c3cccs3)c(=O)n(C)c2n1,3%,1%
COc1ccccc1/C=C/c1nc(C#N)c(N2CCCCC2)o1,-1%,-25%
COc1ccc(NCc2cc3cc4c(cc3n(CC(=O)Nc3ccccc3)c2=O)OCO4)cc1,18%,2%
Cc1cc(C)cc(OCC(=O)Nc2ccc3c(c2)C(=O)c2ccccc2C3=O)c1,25µM*,-1%
CC(C)CCNc1nc2c(S(=O)(=O)c3ccc(Br)cc3)nnn2c2ccsc12,u,4%
COc1cc2c(cc1NC(=S)Nc1cccc(C)c1)oc1ccccc12,32µM*,-3%
COc1ccc(-c2onc(C)c2C)cc1S(=O)(=O)NCc1ccc(C)o1,-9%,1%
Cc1cccc(OCC(=O)Nc2cccc(-c3nnc(-c4ccccc4)o3)c2)c1C,25µM*,0%
CC1CN(C(=O)N2CCC(C(=O)NCCCc3ccccc3)CC2)c2cc(Cl)ccc2O1 (stereo not given),-5%,-5%
CCOCN(C(=O)Cn1cnc2cc(C)c(C)cc21)c1c(C)cccc1CC,u,-8%
O=C(O)c1ccc(N2C(=O)CC(SC(=Nc3ccccc3)Nc3ccccc3)C2=O)cc1 (stereo not given),-2%,-2%
SMILES,Cruzain inh noDet,Cruzain inh Det
Cc1ccc(NC(=O)N2CCc3c(sc4c3CCCC4)C2c2ccccc2)cc1F (stereo not given),7.9µM*,-1%
CCOc1ccc(/C=N/NC(=O)Cc2csc(Nc3cccc(C(F)(F)F)c3)n2)c(OCC)c1,u,4%
CCCS(=O)(=O)c1ncc(Cl)c(C(=O)N2CCN(c3ccc(OC)cc3)CC2)n1,1%,-5%
O=C(O)CCCC/C=C\C[C@@H](O)/C=C/C=C/C=C\[C@@H](O)CCCC(=O)O,4µM*,13µM*
O=C(NCc1ccc(Cl)cc1)C1CCN(S(=O)(=O)c2cc([N+](=O)[O-])ccc2Cl)CC1,1%,-2%
Cc1ccc(N2CCN(S(=O)(=O)c3ccc(Cl)c4ccccc34)CC2)c(C)c1,10µM*,-1%
COC(=O)c1ccc(NC(=O)CNC(=O)C2CCCCC2)cc1,1%,5%
Nc1cccc2c(N)cccc12,2%,-5%
CCOC(=S)NC(=O)c1sc2ccccc2c1Cl,7%,-4%
C[N+]1(C)CCO[C@](O)(c2ccccc2)C1,3%,6%
CCCCNC(=O)CSc1nnc(C)c2c(C)n(-c3ccccc3)nc12,1%,-4%
Nc1cccc(-c2nc3ccc(N)cc3s2)c1,-1%,-22%
COc1cc(C2C(C#N)=C(N)Oc3c2ccc2ccccc32)ccc1OCC(=O)Nc1ccc(C)cc1 (stereo not given),10µM*,-3%
O=C(Nc1ccc(Br)cc1)c1nn(C23CC4CC(CC(C4)C2)C3)cc1Br,25µM*,0%
CCOC(=O)c1c(C)oc2nc(C)nc(NCCCN3CCN(c4cccc(C)c4)C(C)C3)c12 (stereo not given),-2%,0%
O=C(C#Cc1ccccc1)c1cccc([N+](=O)[O-])c1,-16%,13µM*
Cc1ccc(C)c(CN2C(=O)c3ccccc3S(=O)(=O)c3ccc(C(=O)Nc4cc(F)ccc4F)cc32)c1,16µM*,-2%
